Bioassay records as filed in PubChem.
Compounds with a hit are over-represented: about 4.9% of the library has one in this group of screens.
SKKanGAS inh: inhibitors of SKKanGAS S. pyogenes growth in kanamycin (SK-promoter or general growth effect). inhibition, % at 7.5 µM. BacTiter-Glo, 6 h. AID 1662. hit rate 1.3% among 300,000;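 active = mean replicate score, as percent of positive control median, at least 50; inconclusive = mean below 50 but one replicate at or above 50; inactive = mean and every replicate below 50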;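 also: strain carries kanamycin resistance gene driven by streptokinase promoter and grows in 40 µg/ml kanamycin; loss of luminescence reflects streptokinase promoter inhibition or plain growth inhibition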
tim23-1 inh: tim23-1 yeast growth inhibition. S. cerevisiae tim23-1 growth, BacTiter-Glo luminescence, 24 h. inhibition, % at 20 µM. hit rate 1.3% among 330,000. AID 463212;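 active = growth inhibition of the mutant yeast at or above 50%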;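 also: temperature-sensitive mutant grown at 25 °C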
tim10-1 inh: inhibits growth of tim10-1 mutant yeast; S. cerevisiae tim10-1 ts strain growth, BacTiter-Glo, 24 h; inhibition, % at 20 µM; hit rate 2.2% among 330,000; AID 463190;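 active = inhibition of at least 40%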;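 also: mutant grown at 25 °C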
NALP1 inh: blocks the NALP1 inflammasome reconstituted in yeast. S. cerevisiae NALP1/ASC/caspase-1 growth, X-gal OD620, 72 h. inhibition, % at 10 µM. hit rate 0.61% among 280,000; in the data active = inhibition mostly above about 24%, no sharp cut-off; inactive = mostly below about 32%
NALP3 yeast inh: blocks the NALP3 inflammasome reconstituted in yeast. Yeast reconstituted NLRP3/ASC/caspase-1, beta-gal luminescence, 24 h. inhibition, % at 10 µM. hit rate 0.39% among 330,000. AID 2825;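 active = inhibition of 50% or more; inactive = inhibition below 50%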
TIM10 inh: inhibits growth of TIM10 yeast strain; S. cerevisiae TIM10 strain growth, BacTiter-Glo luminescence, 24 h; inhibition, % at 10 µM; hit rate 1.4% among 330,000;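 active = inhibition of 40% or more at the single tested concentration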;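 also: wild-type TIM10 isogenic control strain grown at permissive 25 °C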
Each line names hits and unclear results; the compound was inactive in the other large screens.

O=[N+]([O-])c1cc([N+](=O)[O-])c2oc(-c3ccccc3)c(Br)c2c1O	SKKanGAS inh 69 (no result: tim23-1 inh, tim10-1 inh, NALP3 yeast inh, TIM10 inh)
O=C(c1ccco1)N1CCN(C(=O)c2ccc(CS(=O)c3ccc(F)cc3)o2)CC1 (stereo unspecified)	NALP1 inh 44
COc1ccc(NC(=O)NNC(=O)CCc2ccc(O)c(O)c2)cc1OC	none
c1ccc2c(Nc3ccc4c(c3)OCCO4)c3c(nc2c1)CCCC3	NALP1 inh 29
Cc1ccc(S(=O)(=O)N[C@H](C(=O)NC2CCC(C)CC2)C(C)C)cc1 (stereo partly specified)	none (no result: SKKanGAS inh, NALP1 inh)
CC(=O)N1CCN(C(=O)CSc2cc(C)c(Br)cc2C)CC1	none
Cc1cc(C)c(C)c(C(=O)COC(=O)CNC(=O)CNC(=O)c2ccco2)c1C	none
O=C(COc1ccc(F)cc1)Nc1nc(-c2ccccn2)cs1	SKKanGAS inh 69 (no result: NALP1 inh)
Cc1c(Cc2ccccc2)c(=O)oc2cc(OCc3ccc(C(=O)O)cc3)ccc12	SKKanGAS inh 54.4
Cc1cccc(NC2=NC(C)(C)N=C(N)N2)c1	SKKanGAS inh 111.0
Cc1noc(C)c1S(=O)(=O)N(CCc1ccccc1)Cc1ccccc1	SKKanGAS inh 54
CC1CCCC(C)N1C(=O)COC(=O)CNC(=O)c1ccc(Cl)cc1Cl (stereo unspecified)	none (no result: NALP1 inh)
CCOC(=O)N1CCN(C(=O)c2ccc3c(c2)NC(=O)/C(=C\c2ccc(OC)c(OC)c2)S3)CC1	SKKanGAS inh 101
O=C(CSc1ccc(F)cc1)NC12CC3CC(CC(C3)C1)C2	none
COc1ccc(C(=O)NCCNC(C)=O)cc1S(=O)(=O)NCc1ccc(Cl)cc1	NALP1 inh 28
CC(C)N1CCN(C(=O)C2CCC(=O)N(CCc3cccc(F)c3)C2)CC1 (stereo unspecified)	none
COc1ccc(CNc2oc(Cc3cccc4ccccc34)nc2C#N)cc1	SKKanGAS inh 54.1
O=C1C(Nc2ccc(O)cc2)=C/C(=N/S(=O)(=O)c2cccs2)c2ccccc21	SKKanGAS inh 87.3 (no result: tim23-1 inh, tim10-1 inh, NALP3 yeast inh, TIM10 inh)
Cc1ccc(C(=O)N2CCCC(N(C)Cc3ccccc3)C2)s1 (stereo unspecified)	none
O=C(/C=C\c1ccco1)Nc1nc(-c2ccc3ccccc3c2)cs1	SKKanGAS inh 63
CCCCN1CC(=O)N2[C@H]3c4cc(Cl)ccc4OC[C@@H]3[C@H](C(=O)OCC)[C@]2(C)C1=O	none (no result: SKKanGAS inh, NALP1 inh)
CC(NC(=O)COC(=O)c1ccc([N+](=O)[O-])s1)c1ccccc1 (stereo unspecified)	none
COC(=O)CCN1CCN(S(=O)(=O)c2ccccc2Br)CC1	none
CNS(=O)(=O)c1ccc(NC(=O)c2cnn3c(C(F)F)cc(-c4ccccc4)nc23)cc1	SKKanGAS inh 53.4
Cc1ccc(O)c(C2=NNC(c3ccc(Cl)cc3)C2)c1 (stereo unspecified)	SKKanGAS inh 57
COc1ccc(S(=O)(=O)N(C)Cc2cccs2)cc1Br	NALP1 inh 41
CC(C)COc1ccc(-c2nn(-c3ccccc3)cc2/C=C2/SC(=S)N(CC(=O)O)C2=O)cc1	SKKanGAS inh 72
Fc1ccccc1NC(=S)NCCc1cccc(Cl)c1	NALP1 inh 30 (no result: SKKanGAS inh)
Cc1cc(C)cc(NC(=O)c2cnn(-c3ccccc3)c2C2CCNCC2)c1	NALP1 inh 23.0
O=C(NC(c1ccc(Cl)cc1)c1cc(Cl)c2cccnc2c1O)c1cccnc1 (stereo unspecified)	SKKanGAS inh 113 (no result: tim23-1 inh, tim10-1 inh, NALP3 yeast inh, TIM10 inh)
CCOC(=O)N1CCN(C(=O)c2ccc3c(c2)NC(=O)/C(=C\c2cccc(C)c2)S3)CC1	SKKanGAS inh 92
C/C(=N\Nc1cc(C(F)(F)F)ccc1Cl)c1ccncc1	none
O=C(CNc1ccccc1Cl)N/N=C1\CCCc2ccccc21	none
Cc1ccc(OCCNC(=O)CNC(=O)c2ccccc2Cl)cc1	none (no result: SKKanGAS inh, NALP1 inh)
O=C(O)CN1C(=O)/C(=C\c2ccccc2OCc2ccc(Cl)cc2Cl)SC1=S	SKKanGAS inh 70.7
Cc1ccc(OC(=O)c2sc3ncn(C)c(=O)c3c2C)cc1	SKKanGAS inh 77.9
CC12CCC(=O)N1C(C(=O)Nc1ccc(F)c(Cl)c1)CS2 (stereo unspecified)	none (no result: NALP1 inh)
COc1cc(C)c(Cc2cnc(N)nc2N)cc1OC	SKKanGAS inh 52 (no result: tim23-1 inh, tim10-1 inh, NALP3 yeast inh, TIM10 inh)
CCc1ccc(S(=O)(=O)c2nnn3c2nc(N2CCOCC2)c2ccccc23)cc1	none
CC(C)c1ccc(C(=O)Nc2cccnc2)cc1	none
C=CCN1C(=O)c2oc3ccccc3c(=O)c2C1c1ccc(O)c(OC)c1 (stereo unspecified)	NALP1 inh 38
Cc1cc(C(=O)N/N=C/c2cccc([N+](=O)[O-])c2)c2ccccc2n1	none
Clc1ccccc1Sc1ccc(-c2ccccn2)s1	SKKanGAS inh 62.2
C[C@@H]1COC(=O)[C@@H](Cc2ccc(F)cc2)C/C=C\C[C@@H](CC(=O)NCCO)C(=O)N1	none (no result: SKKanGAS inh, NALP1 inh)
CCOc1cccc(CNCCSc2nnnn2C)c1	NALP1 inh 27
COc1ccc(C(=O)O/N=C(\N)c2ccncc2)cc1OC	none
Cc1[nH]n(-c2nc(-c3ccc(Cl)cc3)cs2)c(=O)c1N=Nc1ccc(O)cc1	SKKanGAS inh 60.8
Cn1cc(C(=O)c2ccc(Cl)cc2Cl)cc1C(=O)N/N=C(\N)COc1ccc(Cl)cc1Cl	SKKanGAS inh 71
O=C(Nc1cc(Cl)ccc1O)c1cc2n(n1)C(C(F)(F)F)CC(c1ccc3c(c1)OCO3)N2 (stereo unspecified)	SKKanGAS inh 100.5
Nc1ncnc(Nc2cccc(C(F)(F)F)c2)n1	none
Cc1sc2nc(CSC(C)C(=O)Nc3cc(S(C)(=O)=O)ccc3Cl)[nH]c(=O)c2c1C (stereo unspecified)	none (no result: NALP1 inh)
COc1ccc(-c2nnc(OC)c3ccccc23)cc1	none
CCCc1nn(C)c(C(=O)Nc2cccc(C)c2)c1Cl	NALP1 inh 46
O=C(COc1ccc(Cl)cc1)NC1=NN(c2ccccc2)C(=O)C1	SKKanGAS inh 62
CCCCCCCCN1[C@@H](CC(=O)O)c2cc(C(F)(F)F)ccc2S1(=O)=O	none (no result: NALP1 inh)
CCOc1ccc(Nc2nc(N)nc(CSC(=S)N3CCN(c4ccccc4)CC3)n2)cc1	none (no result: NALP1 inh)
COc1cc(N=c2c([N+](=O)[O-])nn(-c3ccc4c(c3)OCCO4)n2O)cc(OC)c1	SKKanGAS inh 73
O=C(COC(=O)c1cccnc1Cl)NC(=O)c1ccc(OC(F)F)cc1	none (no result: SKKanGAS inh, NALP1 inh)
Cc1ccc(NC(=O)c2ccccc2NS(=O)(=O)c2ccc(F)cc2)cc1S(=O)(=O)N1CCCCC1	SKKanGAS inh 60
CCc1ccc(S(=O)(=O)Nc2ccc(Br)cn2)cc1	none
